Reference: PMC11062922 (Nature Chemical Biology, 2023)
Read-outs that look alike come from different tables or passages of the source.

How the values were obtained:
CDK7 = test system: CDK7; parameters: species or system human, MV4-11 + K-562 + COLO205 + SK-N-BE2 + OVCAR-8; conditions: read-out: apparent Kd; compound concentrations: 100 nM and 1000 nM (sheet 'Samples'), CATDS: 4.9338137384748702E-2; n = 1
ERCC2 = test system: ERCC2; parameters: species or system human, MV4-11 + K-562 + COLO205 + SK-N-BE2 + OVCAR-8; conditions: read-out: apparent Kd; compound concentrations: 100 nM and 1000 nM (sheet 'Samples'), CATDS: 5.1368063894958502E-2; n = 1
FER = test system: FER; parameters: species or system human, MV4-11 + K-562 + COLO205 + SK-N-BE2 + OVCAR-8; conditions: read-out: apparent Kd; compound concentrations: 100 nM and 1000 nM (sheet 'Samples'), CATDS: 5.6215291988472402E-2; n = 1
GAK = test system: GAK; parameters: species or system human, MV4-11 + K-562 + COLO205 + SK-N-BE2 + OVCAR-8; conditions: read-out: apparent Kd; compound concentrations: 100 nM and 1000 nM (sheet 'Samples'), CATDS: 4.9289180471638903E-2; n = 1
MAPK10 = test system: MAPK10; parameters: species or system human, MV4-11 + K-562 + COLO205 + SK-N-BE2 + OVCAR-8; conditions: read-out: apparent Kd; compound concentrations: 100 nM and 1000 nM (sheet 'Samples'), CATDS: 5.8204150926545503E-2; n = 1
MAPK14 = test system: MAPK14; parameters: species or system human, MV4-11 + K-562 + COLO205 + SK-N-BE2 + OVCAR-8; conditions: read-out: apparent Kd, compound concentrations: 100 nM and 1000 nM (sheet 'Samples'), n = 1
MAPK9 = test system: MAPK9; parameters: species or system human, MV4-11 + K-562 + COLO205 + SK-N-BE2 + OVCAR-8; conditions: read-out: apparent Kd; compound concentrations: 100 nM and 1000 nM (sheet 'Samples'), CATDS: 5.1291573819888199E-2; n = 1
MAPKAPK2 = test system: MAPKAPK2; parameters: species or system human, MV4-11 + K-562 + COLO205 + SK-N-BE2 + OVCAR-8; conditions: read-out: apparent Kd, n = 1
NLK = test system: NLK; parameters: species or system human, MV4-11 + K-562 + COLO205 + SK-N-BE2 + OVCAR-8; conditions: read-out: apparent Kd, n = 1
PAK4 = test system: PAK4; parameters: species or system human, MV4-11 + K-562 + COLO205 + SK-N-BE2 + OVCAR-8; conditions: read-out: apparent Kd; compound concentrations: 100 nM and 1000 nM (sheet 'Samples'), CATDS: 5.1367607354333399E-2; n = 1
PIP4K2C = test system: PIP4K2C; parameters: species or system human, MV4-11 + K-562 + COLO205 + SK-N-BE2 + OVCAR-8; conditions: read-out: apparent Kd; compound concentrations: 100 nM and 1000 nM (sheet 'Samples'), CATDS: 6.1444231758823603E-2; n = 1
PTK2B = test system: PTK2B; parameters: species or system human, MV4-11 + K-562 + COLO205 + SK-N-BE2 + OVCAR-8; conditions: read-out: apparent Kd; compound concentrations: 100 nM and 1000 nM (sheet 'Samples'), CATDS: 5.2093058874082297E-2; n = 1
Q6ZSR9 = Q6ZSR9 (human, UniProt Q6ZSR9); parameters: species or system MV4-11 + K-562 + COLO205 + SK-N-BE2 + OVCAR-8; conditions: read-out: apparent Kd; compound concentrations: 100 nM and 1000 nM (sheet 'Samples'), CATDS: 4.2380052385305601E-2; n = 1
SIK2 = test system: SIK2; parameters: species or system human, MV4-11 + K-562 + COLO205 + SK-N-BE2 + OVCAR-8; conditions: read-out: apparent Kd; compound concentrations: 100 nM and 1000 nM (sheet 'Samples'), CATDS: 4.6797026760186898E-2; n = 1
STK3 = test system: STK3; parameters: species or system human, MV4-11 + K-562 + COLO205 + SK-N-BE2 + OVCAR-8; conditions: read-out: apparent Kd; compound concentrations: 100 nM and 1000 nM (sheet 'Samples'), CATDS: 4.17809647402431E-2; n = 1
STK4 = test system: STK4; parameters: species or system human, MV4-11 + K-562 + COLO205 + SK-N-BE2 + OVCAR-8; conditions: read-out: apparent Kd; compound concentrations: 100 nM and 1000 nM (sheet 'Samples'), CATDS: 4.6786088352923701E-2; n = 1
TNK1 = test system: TNK1; parameters: species or system human, MV4-11 + K-562 + COLO205 + SK-N-BE2 + OVCAR-8; conditions: read-out: apparent Kd; compound concentrations: 100 nM and 1000 nM (sheet 'Samples'), CATDS: 5.4278066670988299E-2; n = 1
TNK2 = test system: TNK2; parameters: species or system human, MV4-11 + K-562 + COLO205 + SK-N-BE2 + OVCAR-8; conditions: read-out: apparent Kd; compound concentrations: 100 nM and 1000 nM (sheet 'Samples'), CATDS: 7.0528629271619694E-2; n = 1
CDKL5 = test system: CDKL5; parameters: species or system human, MV4-11 + K-562 + COLO205 + SK-N-BE2 + OVCAR-8; conditions: read-out: apparent Kd; compound concentrations: 100 nM and 1000 nM (sheet 'Samples'), CATDS: 0.17547829897004599; n = 1
MAPK11 = test system: MAPK11; parameters: species or system human, MV4-11 + K-562 + COLO205 + SK-N-BE2 + OVCAR-8; conditions: read-out: apparent Kd, n = 1
CDK6 = test system: CDK6; parameters: species or system human, MV4-11 + K-562 + COLO205 + SK-N-BE2 + OVCAR-8; conditions: read-out: apparent Kd, n = 1
PIM2 = test system: PIM2; parameters: species or system human, MV4-11 + K-562 + COLO205 + SK-N-BE2 + OVCAR-8; conditions: read-out: apparent Kd; compound concentrations: 100 nM and 1000 nM (sheet 'Samples'), CATDS: 0.49047797816886901; n = 1
CIT = test system: CIT; parameters: species or system human, MV4-11 + K-562 + COLO205 + SK-N-BE2 + OVCAR-8; conditions: read-out: apparent Kd; compound concentrations:100 nM and 1000 nM (sheet 'Samples'); n = 1
CSNK1A1 = test system: CSNK1A1; parameters: species or system human, MV4-11 + K-562 + COLO205 + SK-N-BE2 + OVCAR-8; conditions: read-out: apparent Kd; compound concentrations:100 nM and 1000 nM (sheet 'Samples'); n = 1
CSNK1D = test system: CSNK1D; parameters: species or system human, MV4-11 + K-562 + COLO205 + SK-N-BE2 + OVCAR-8; conditions: read-out: apparent Kd; compound concentrations:100 nM and 1000 nM (sheet 'Samples'); n = 1
CSNK1E = test system: CSNK1E; parameters: species or system human, MV4-11 + K-562 + COLO205 + SK-N-BE2 + OVCAR-8; conditions: read-out: apparent Kd; compound concentrations:100 nM and 1000 nM (sheet 'Samples'); n = 1
DDR1 = test system: DDR1; parameters: species or system human, MV4-11 + K-562 + COLO205 + SK-N-BE2 + OVCAR-8; conditions: read-out: apparent Kd; compound concentrations:100 nM and 1000 nM (sheet 'Samples'); n = 1
PRKCA = test system: PRKCA; parameters: species or system human, MV4-11 + K-562 + COLO205 + SK-N-BE2 + OVCAR-8; conditions: read-out: apparent Kd; compound concentrations:100 nM and 1000 nM (sheet 'Samples'); n = 1
PRKD2 = test system: PRKD2; parameters: species or system human, MV4-11 + K-562 + COLO205 + SK-N-BE2 + OVCAR-8; conditions: read-out: apparent Kd; compound concentrations:100 nM and 1000 nM (sheet 'Samples'); n = 1
PRKD3 = test system: PRKD3; parameters: species or system human, MV4-11 + K-562 + COLO205 + SK-N-BE2 + OVCAR-8; conditions: read-out: apparent Kd; compound concentrations:100 nM and 1000 nM (sheet 'Samples'); n = 1
RIPK2 = test system: RIPK2; parameters: species or system human, MV4-11 + K-562 + COLO205 + SK-N-BE2 + OVCAR-8; conditions: read-out: apparent Kd; compound concentrations:100 nM and 1000 nM (sheet 'Samples'); n = 1
SIK3 = test system: SIK3; parameters: species or system human, MV4-11 + K-562 + COLO205 + SK-N-BE2 + OVCAR-8; conditions: read-out: apparent Kd; compound concentrations:100 nM and 1000 nM (sheet 'Samples'); n = 1
TNIK = test system: TNIK; parameters: species or system human, MV4-11 + K-562 + COLO205 + SK-N-BE2 + OVCAR-8; conditions: read-out: apparent Kd; compound concentrations:100 nM and 1000 nM (sheet 'Samples'); n = 1
[1] = compound concentrations:100 nM and 1000 nM (sheet 'Samples')

Chain of Q6ZSR9 (Q6ZSR9 whole entry, looked up): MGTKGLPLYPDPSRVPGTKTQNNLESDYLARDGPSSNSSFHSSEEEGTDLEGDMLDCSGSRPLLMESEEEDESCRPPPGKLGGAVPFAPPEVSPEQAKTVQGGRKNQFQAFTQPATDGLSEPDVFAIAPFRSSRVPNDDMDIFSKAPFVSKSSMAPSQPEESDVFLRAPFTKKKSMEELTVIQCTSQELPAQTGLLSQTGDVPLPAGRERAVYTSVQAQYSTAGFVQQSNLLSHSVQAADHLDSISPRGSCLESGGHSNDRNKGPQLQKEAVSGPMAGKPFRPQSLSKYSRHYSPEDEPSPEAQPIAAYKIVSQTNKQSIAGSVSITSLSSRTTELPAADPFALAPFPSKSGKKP

Cl.Cn1c(=O)c(Oc2cccc(F)c2)cc2cnc(NC3CCOCC3)nc21 [RO3304774-001]
potency estimated from few doses (CDK7): 1360 nM
potency estimated from few doses (ERCC2): 1240 nM
potency estimated from few doses (FER): 1010 nM
potency estimated from few doses (GAK): 1370 nM
potency estimated from few doses (MAPK10): 939 nM
potency estimated from few doses (MAPK14; CATDS: 6.3546758887955801E-2): 786 nM
potency estimated from few doses (MAPK9): 1240 nM
potency estimated from few doses (MAPKAPK2; compound concentrations: 100 nM and 1000 nM (sheet 'Samples'), CATDS: 6.9359248510779001E-2): 665 nM
potency estimated from few doses (NLK; compound concentrations: 100 nM and 1000 nM (sheet 'Samples'), CATDS: 0.64871625608349803): 17.9 nM
potency estimated from few doses (PAK4): 1240 nM
potency estimated from few doses (PIP4K2C): 840 nM
potency estimated from few doses (PTK2B): 1200 nM
potency estimated from few doses (Q6ZSR9): 2060 nM
potency estimated from few doses (SIK2): 1560 nM
potency estimated from few doses (STK3): 2160 nM
potency estimated from few doses (STK4): 1560 nM
potency estimated from few doses (TNK1): 1090 nM
potency estimated from few doses (TNK2): 645 nM

Cl.Nc1c(C(=O)c2cccc(-c3ccncc3)c2)cnn1-c1ccc(F)cc1F [RO1166300-001]
potency estimated from few doses (CDKL5): 1830 nM
potency estimated from few doses (MAPK11; compound concentrations: 100 nM and 1000 nM (sheet 'Samples'), CATDS: 0.67677633408210103): 82.3 nM
potency estimated from few doses (MAPK14; CATDS: 0.205012911986655): 1060 nM
potency estimated from few doses (MAPKAPK2; compound concentrations: 100 nM and 1000 nM (sheet 'Samples'), CATDS: 0.2534240729319): 584 nM

O=C(Nc1n[nH]c2cc(-c3ccccc3F)ccc12)C1CC1 [SB-733371]
potency estimated from few doses (CDK6; compound concentrations: 100 nM and 1000 nM (sheet 'Samples'), CATDS: 0.50989905801732505): 1670 nM
potency estimated from few doses (PIM2): 1800 nM

COc1cc(C)c(N(C)C(=O)CN(C)C)cc1Nc1nc(Nc2cccc(F)c2C(N)=O)c2cc[nH]c2n1 [GSK2219385_KCGS]
potency estimated from few doses (CDK6; [1]): 1850 nM

Cl.Nc1nccc(-c2c(-c3ccc(F)cc3)ncn2C2CCNCC2)n1 [SB-220025-A]
potency estimated from few doses (CIT): 815 nM
potency estimated from few doses (CSNK1A1): 19.8 nM
potency estimated from few doses (CSNK1D): 1.63 nM
potency estimated from few doses (CSNK1E): 2.51 nM
potency estimated from few doses (DDR1): 1350 nM
potency estimated from few doses (MAPK11; [1]): 689 nM
potency estimated from few doses (MAPKAPK2; [1]): 3.23 nM
potency estimated from few doses (NLK; [1]): 324 nM
potency estimated from few doses (PRKCA): 2370 nM
potency estimated from few doses (PRKD2): 956 nM
potency estimated from few doses (PRKD3): 1420 nM
potency estimated from few doses (RIPK2): 68.3 nM
potency estimated from few doses (SIK3): 1140 nM
potency estimated from few doses (TNIK): 1610 nM
